From PubChem
The list is not random: actives were taken first. Their share in the collection is about 0.45%.
FMDV antiviral: FMDV antiviral activity by firefly signal; FMDV antiviral cell assay, firefly luciferase signal; Potency, µM (series often up to 57.5 µM), hits mostly inhibitors; actives 0.23% (n = 120,000); note: nearly all actives have a fitted effect of over 60% in size
FMDV RLuc: shows antiviral activity in FMDV Renilla assay; Potency, µM (top dose mostly 57.5 µM), actives largely listed as inhibitors; AID 1745857; actives 0.32% (n = 120,000); FMDV replicon cells, Renilla luciferase signal; note: nearly all actives have a fitted effect of over 55% in size
A number is an active result; n = inactive; u = inconclusive; [ ] = dose if it differs, or a comment. Calls come from the whole dose curve.

SMILES | FMDV antiviral | FMDV RLuc
CC(=O)OC1CCC2(C=O)[C@H]3CCC4(C)C(C5=CC(=O)OC5)CCC4(O)[C@@H]3CCC2(O)C1 (stereo partly specified) | 1.4µM | 2.5µM
C[C@H]1O[C@@H](O[C@H]2CC[C@]3(C=O)[C@H]4CC[C@]5(C)[C@H](C6=CC(=O)OC6)CC[C@]5(O)[C@@H]4CC[C@]3(O)C2)C[C@H](O)[C@@H]1O | u | 0.25µM
Cc1nc2cc(-c3ccccc3)nn2c(C)c1CCC(=O)NCCc1ccccc1 | u | n
N#Cc1c(N)n[nH]c1CCCNC(=O)c1cc(-c2ccncc2)nc2ccccc12 | n | n[1.06 µM]
C=C(COC(C)=O)C1Cc2c(ccc3c2OC2COc4cc(OC)c(OC)cc4C2C3=O)O1 (stereo unspecified) | u | 0.2µM
Cc1ccc2oc(C(=O)N(Cc3ccc(F)cc3)C3CCS(=O)(=O)C3)cc(=O)c2c1 (stereo unspecified) | n | n
COC(=O)CN1CCN(c2nc3c(c(=O)[nH]c(=O)n3C)n2Cc2ccc(Cl)cc2)CC1 | n | n
CCc1cccc2c(C(=O)C(=O)NCc3cccc(OC)c3)c[nH]c12 | n | n
O=C(O)CN(/C=C/C(=O)C(F)(F)F)CC(=O)O | n | n
COc1ccc(-c2c(C)c3cc(OS(=O)(=O)c4ccc(C)cc4)ccc3oc2=O)cc1 | n | u
CCCC(C)(C)NC(=O)CCc1ccc(OC)c(OC)c1 | n | n
O=C(NCCNC(=O)c1cc2ccccc2[nH]1)C(=O)Nc1ccccc1 | n | n
CC(C)(C)c1ccc2c(c1)OCCOCCOc1cc(C(C)(C)C)ccc1OCCOCCO2 | 28µM | 18µM
Cc1c(C(=O)CN2CCCCC2)c2ccccc2n1C | n | n
Cc1ccc(CCNC(=O)CCS(=O)(=O)c2ccc3c(c2)NC(=O)CS3)cc1 | n | n
CC(OC(=O)c1ccccc1Cc1ccccc1)C(=O)NC(N)=O (stereo unspecified) | n | n
CC(=O)c1cn(CCOc2ccccc2F)c2ccccc12 | u | 8.9µM
COc1ccc2c(c1)c(C(C)=O)c(C)n2Cc1ccccc1 | 20µM | u
O=C(CSc1nc2nc[nH]c2c(=O)[nH]1)Nc1ccc(Br)cc1 | n | n
Cc1ccc(NC(=S)NCCC(c2ccccc2)c2ccccc2)cc1 | n | n
COc1ccc(NC(=O)CCc2c(C)nc3cc(-c4cccc(F)c4)nn3c2C)cc1Cl | 28µM | n
CCCCCCC[N+](CC)(CC)CCCCc1ccc(Cl)cc1 | u | 7.9µM
CCN(CC)CC(=O)Nc1sccc1C#N | n | n
CCOC(=O)c1cccc(Nc2nc3ccccc3nc2NS(=O)(=O)c2ccccc2)c1 | n | n
Cc1cc(C(=O)COC(=O)c2nccnc2N)c(C)n1CCc1ccccc1 | n | n
SMILES | FMDV antiviral | FMDV RLuc
CCCCNC(=O)CCc1c(C)nc2cc(-c3ccccc3)nn2c1C | 1.8µM | n
COc1ccc2cc(COC(=O)C3COc4ccccc4O3)ccc2c1 (stereo unspecified) | n | n
Cc1ccc(OCCn2cc(C(=O)C3CC3)c3ccccc32)cc1 | n | n
CCn1c(C)c(C(=O)NCc2ccccc2)c2cc(OC)ccc21 | n | n
COc1ccc(OC)c(NC(=O)CCc2c(C)c3ccc(OC)c(C)c3oc2=O)c1 | n | n
CNC(=O)c1ccccc1OCc1coc(-c2ccc(OC)cc2)n1 | n | u
O=C(CCc1ccco1)NC1(C(=O)O)CCCCCC1 | n | n
CNC(=O)c1ccc(OCc2coc(-c3cccc(F)c3)n2)cc1 | n | n
CCOc1ccccc1NC(=O)Cn1nc(N2CCN(c3ccccc3)CC2)ccc1=O | n | n
COc1ccc2oc(-c3ccc(NC(=O)c4ccc(Br)o4)cc3)nc2c1 | n | n
CCOC(=O)C1=C(Nc2ccccc2)O/C(=C\c2ccc(OC(F)F)cc2OC(F)F)C1=O | 10µM | u
O=C(CCCc1c[nH]c2ccccc12)Nc1ccc2ncccc2c1 | n | n
O=C1c2ccccc2S(=O)(=O)N1Cc1nc(-c2cc(Cl)ccc2Cl)cs1 | n | n
COC(=O)c1ccc(NC(=O)CCc2c(C)nc3cc(-c4cccc(F)c4)nn3c2C)cc1 | u | n
Cc1ccc(-c2csc(NC(=O)c3cnc4c(cnn4C(C)C)c3)n2)cc1C | 11µM | u
CNC(=O)c1cccc(OCc2coc(-c3cccc(F)c3)n2)c1 | n | 13µM
CC(=O)c1csc(NC(=O)c2nn(C)c(=O)c3ccccc23)n1 | n | n
Cc1cc(C)cc(OC(=O)/C=C/c2nc3ccccc3s2)c1 | n | n
O=C(Nc1ccc(F)cc1)N1c2ccccc2Sc2ccccc21 | n | n
O=C(CCCc1c[nH]c2ccccc12)Nc1cccc2cnccc12 | u | 11µM
COc1ccc(-c2c(C)oc3cc(OS(=O)(=O)c4ccc(C)cc4)ccc3c2=O)cc1 | 3.2µM | 2.2µM
O=C1CN(C(=O)c2cc(=O)[nH]c3ccccc23)CCN1 | n | n
C(#CCN1CCOCC1)CC(c1ccccc1)c1ccccc1 | n | n
CCc1ccc(-c2nc(C)c(C(C)=O)s2)cc1 | n | n
CCc1ccccc1NC(=O)c1ccc(Cn2nc(N3CCN(c4ccccc4)CC3)ccc2=O)o1 | u | 32µM
SMILES | FMDV antiviral | FMDV RLuc
CCOc1ccc(S(=O)(=O)N2CCCC2c2ccc(Cl)cc2)cc1 (stereo unspecified) | n | n
O=C(Nc1ccc(Br)cc1)c1nc2ccccc2nc1N1CCCCC1 | n | n
CCC[N+]1(CC#CCC(c2ccccc2)c2ccccc2)CCCCC1 | u | 4µM
CC(C)N1CCC(NC(=S)Nc2ccccc2C(F)(F)F)CC1 | n | n
CCC(C)c1ccc(-c2csc(NC(=O)c3cnc4c(c3)c(=O)n(C)c(=O)n4C)n2)cc1 (stereo unspecified) | n | n
CCc1ccc(-c2nc(COC(=O)c3c(C)nsc3N)cs2)cc1 | u | 1.4µM
CC(C)(C)c1ccc2c(c1)OCCOCCOCCOCCO2 | n | n
CCNC(=O)CN(CC)C(=O)c1cc2ccccc2oc1=O | n | n
Cc1nn(CC(=O)c2cc(C)n(C3CC3)c2C)c(=O)c(C#N)c1C | n | n
O=C(NC1CCCC(C(F)(F)F)C1)c1cnc2ccccn2c1=O (stereo unspecified) | n | n
COC1C(O)C(C)OC(OC2CCC3(C)C(CC[C@@H]4[C@@H]3CCC3(C)C(C5=CC(=O)OC5)C(O)CC43O)C2)C1O (stereo partly specified) | 2.2µM | 5.6µM
O=C(Nc1ccc(-c2nnnn2C2CC2)cc1)NC1CCCCCC1 | n | n
COc1ccc(OCCn2cc(C(C)=O)c3ccccc32)cc1 | 25µM | u
CC12CC[C@H]3[C@@H](CCC4(O)CC(O)CCC34/C=N/O)C1(O)CCC2C1=CC(=O)OC1 (stereo partly specified) | 1.4µM | 1.8µM
CCCCCCc1ccc(C(=O)Oc2ccc(Cl)cc2)cc1 | n | n
Cn1c(=O)[nH]c(=O)c2c1nc(NCCCO)n2CC(O)COc1ccc(Cl)cc1 (stereo unspecified) | n | n
CCN(Cc1ccccc1)c1ccc(/C=N/NC(=S)Nc2cc(S(=O)(=O)N(C)C)ccc2C)cc1 | n | n
Fc1ccc(F)c(CNCCN2CCCC2)c1 | n | n
CNC(=O)c1ccccc1OCc1coc(-c2ccccc2)n1 | u | 10µM
Cc1ccc(C(NC(=O)c2ccncc2)c2ccccc2)cc1C (stereo unspecified) | n | n[1.06 µM]
O=C(c1cccs1)c1cn(CCOc2ccccc2F)c2ccccc12 | n | n
CCOC(=O)c1cnc2ccc(C)cc2c1Nc1ccccc1OCC | n | n
C[C@@H](O[C@H]1OCCN(Cc2n[nH]c(=O)[nH]2)[C@H]1c1ccc(F)cc1)c1cc(C(F)(F)F)cc(C(F)(F)F)c1 | u | 32µM
